Assay results taken from PubChem BioAssay (EPA / NIEHS).
Activity calls are given as the source filed them. The calls were made as follows: active = hit-call score of the fitted dose curve at least 0.9, where 1 is the maximum; inactive = score below 0.9.

Tests used:
[1] = ATG_M_61_CIS: Attagene CIS-FACTORIAL HepG2 Assay for M61 Transcription Factor (Internal Marker) (AID 2282937); settings: HepG2 Attagene CIS-FACTORIAL M61 internal marker reporter; actives raise or lower the signal
How it was run: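 This endpoint serves as an internal background control within a multiplexed HepG2 cis-reporter panel. Cells are exposed for 24 h; reporter mRNA is amplified, fluorescently labelled and sized by capillary electrophoresis, with DMSO as negative control.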

[2] = ATG_EGR_CIS: Attagene CIS-FACTORIAL HepG2 Assay for human Early Growth Response 1 (EGR1) (AID 2282938); settings: HepG2 Attagene CIS-FACTORIAL EGR reporter mRNA; actives raise or lower the signal
How it was run: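 HepG2, transient MRTU transfection (cis promoters), 24 h compound. RNA → RT (oligo-dT) → PCR → 6-FAM labelling → HpaI cut → CE fluorescence. Bidirectional fit, DMSO baseline.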

[3] = ATG_M_19_CIS: Attagene CIS-FACTORIAL HepG2 Assay for M19 Transcription Factor (Internal Marker) (AID 2282939); settings: HepG2 Attagene CIS-FACTORIAL M19 internal marker reporter; actives raise or lower the signal
How it was run: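 HepG2, MRTU transient transfection, 24 h dosing. Total RNA → RT-PCR → 6-FAM primer extension → HpaI digest → CE fluorescence. Bidirectional curve fit, DMSO negative control.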

[4] = ATG_Ets_CIS: Attagene CIS-FACTORIAL HepG2 Assay for human Erythroblast Transformation Specific (ETS) (AID 2282941); settings: HepG2 ETS cis-reporter transcription, actives raise or lower the signal
How it was run: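 Steps: transfect HepG2 with multiple reporter units; treat compound 24 h; isolate RNA, DNase-treat, reverse-transcribe; PCR-amplify, label with 6-FAM, digest with HpaI; separate by capillary electrophoresis. Activity fitted both directions versus DMSO.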

[5] = target: Hepatocyte nuclear factor 3-beta (Homo sapiens) (UniProt Q9Y261); test: ATG_FoxA2_CIS: Attagene CIS-FACTORIAL HepG2 Assay for human Forkhead box A2 (FOXA2) (AID 2282942); settings: HepG2 cis-reporter transcription factor activity, 24 h; actives raise or lower the signal
Chain of Hepatocyte nuclear factor 3-beta (Homo sapiens) (Q9Y261 whole entry, looked up): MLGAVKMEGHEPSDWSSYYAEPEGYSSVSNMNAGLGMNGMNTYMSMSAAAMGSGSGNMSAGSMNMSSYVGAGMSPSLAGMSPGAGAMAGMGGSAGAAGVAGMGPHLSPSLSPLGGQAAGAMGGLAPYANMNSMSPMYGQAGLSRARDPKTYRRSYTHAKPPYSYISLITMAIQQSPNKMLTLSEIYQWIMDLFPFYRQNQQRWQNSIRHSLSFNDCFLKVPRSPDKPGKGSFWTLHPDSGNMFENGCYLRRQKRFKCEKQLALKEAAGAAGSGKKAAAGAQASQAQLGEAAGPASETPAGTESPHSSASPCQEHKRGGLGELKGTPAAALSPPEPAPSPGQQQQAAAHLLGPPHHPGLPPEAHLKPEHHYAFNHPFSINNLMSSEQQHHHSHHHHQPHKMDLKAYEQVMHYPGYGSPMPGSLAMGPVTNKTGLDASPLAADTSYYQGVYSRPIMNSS
How it was run: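 Cells: HepG2, transient multiplex reporter transfection. Exposure 24 h. Detection: reporter-specific RT-PCR, fluorescent labelling, restriction digest, capillary electrophoresis. Analysis: bidirectional curve fit, DMSO as negative control.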

[6] = ATG_FoxO_CIS: Attagene CIS-FACTORIAL HepG2 Assay for human Forkhead box O (FoxO) (AID 2282943); settings: HepG2 Attagene cis-reporter, FoxO element, mRNA; actives raise or lower the signal
How it was run: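 HepG2, transient MRTU transfection (cis element, endogenous TFs). Dose 24 h. TriZol RNA → oligo(dT) RT → PCR → 6-FAM primer extension → HpaI cut → CE. Gain/loss vs DMSO.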

[7] = ATG_GATA_CIS: Attagene CIS-FACTORIAL HepG2 Assay for human GATA Binding Protein (AID 2282944); settings: HepG2 GATA cis-element reporter, Attagene multiplex mRNA; actives raise or lower the signal
How it was run: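 Cells: HepG2, transiently transfected with cis-regulated reporter transcription units. Exposure: 24 h. Detection: RT-PCR plus capillary electrophoresis of FAM-labeled fragments. Analysis: bidirectional, DMSO as baseline.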

[8] = ATG_GLI_CIS: Attagene CIS-FACTORIAL HepG2 Assay for human Zinc Finger Protein GLI1 (AID 2282945); settings: HepG2, Attagene cis-factorial reporter mRNA, GLI element; actives raise or lower the signal
How it was run: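 Bidirectional curve fits relative to DMSO, using reporter mRNA levels from RT-PCR plus capillary electrophoresis. Cells were HepG2 transiently carrying cis-regulated reporter constructs, harvested 24 h after dosing.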

[9] = target: Bile acid receptor (Homo sapiens) (UniProt Q96RI1); test: ATG_IR1_CIS: Attagene CIS-FACTORIAL HepG2 Assay for human Nuclear Receptor Subfamily 1 Group H Member 4 (NR1H4), IR1 submotif (AID 2282946); settings: IR1 reporter transcription, actives raise or lower the signal
Chain of Bile acid receptor (Homo sapiens) (Q96RI1 whole entry, looked up, the tested form may be a part): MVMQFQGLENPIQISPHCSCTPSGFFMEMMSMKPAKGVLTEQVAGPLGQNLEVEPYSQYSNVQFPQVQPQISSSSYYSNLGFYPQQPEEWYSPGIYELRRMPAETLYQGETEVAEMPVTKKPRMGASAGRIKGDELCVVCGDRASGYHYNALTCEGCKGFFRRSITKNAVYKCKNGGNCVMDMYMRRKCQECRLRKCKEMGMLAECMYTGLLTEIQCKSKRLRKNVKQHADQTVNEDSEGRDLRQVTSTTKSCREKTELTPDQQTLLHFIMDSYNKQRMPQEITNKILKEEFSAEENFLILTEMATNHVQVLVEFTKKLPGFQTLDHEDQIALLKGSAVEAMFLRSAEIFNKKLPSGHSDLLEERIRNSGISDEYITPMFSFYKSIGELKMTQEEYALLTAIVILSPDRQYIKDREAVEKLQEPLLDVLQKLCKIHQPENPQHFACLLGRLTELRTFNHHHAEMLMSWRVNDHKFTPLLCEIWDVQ
How it was run: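 Cells (human HepG2) carry transiently transfected cis-promoter reporter transcription units. Compounds are incubated 24 h, total RNA is reverse-transcribed and amplified, and labelled fragments are resolved by capillary electrophoresis. Curves use DMSO as baseline.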

Structure (SMILES) | outcome [1] | outcome [2] | outcome [3] | outcome [4] | outcome [5] | outcome [6] | outcome [7] | outcome [8] | outcome [9] | AC50 [2] | AC50 [8] | AC50 [6] | AC50 [7] | AC50 [9] | AC50 [5]
CCCSP(=O)(OCC)SCCC | inactive | inactive | inactive | inactive | inactive | inactive | inactive | inactive | inactive | – | – | – | – | – | –
CCOP(=O)(SC(C)CC)N1CCSC1=O (stereo not given) | inactive | inactive | inactive | inactive | inactive | inactive | inactive | inactive | – | – | – | – | – | – | –
CCOP(=S)(OCC)Oc1cc(C)nc(C(C)C)n1 | inactive | inactive | inactive | inactive | inactive | inactive | inactive | inactive | – | – | – | – | – | – | –
CCOP(=S)(Oc1cnc(C(C)(C)C)nc1)OC(C)C (stereo not given) | – | – | inactive | inactive | inactive | inactive | inactive | – | – | 19.3 µM (active) | 50 µM (active) | – | – | – | –
COP(=O)(OC)OC(Br)C(Cl)(Cl)Br (stereo not given) | inactive | inactive | inactive | inactive | inactive | inactive | inactive | inactive | inactive | – | – | – | – | – | –
C#CCC1=C(C)C(OC(=O)C2C(C=C(C)C)C2(C)C)CC1=O (stereo not given) | inactive | – | inactive | inactive | inactive | – | – | – | inactive | 50 µM (active) | 73.2 µM (active) | 90.3 µM (active) | 77.1 µM (active) | – | –
CCC(CC)Nc1c([N+](=O)[O-])cc(C)c(C)c1[N+](=O)[O-] | – | inactive | inactive | inactive | inactive | inactive | inactive | inactive | – | – | – | – | – | 50 µM (active) | –
CCCSP(=O)(OCC)Oc1ccc(Br)cc1Cl (stereo not given) | inactive | inactive | inactive | inactive | inactive | inactive | inactive | inactive | inactive | – | – | – | – | – | –
C#CC(C)(C)NC(=O)c1cc(Cl)cc(Cl)c1 | inactive | inactive | inactive | inactive | inactive | inactive | inactive | inactive | – | – | – | – | – | – | –
Nc1nc(N)nc(NC2CC2)n1 | inactive | inactive | inactive | inactive | inactive | inactive | inactive | inactive | inactive | – | – | – | – | – | –
CCOC(=O)COc1cc(-c2nn(C)c(OC(F)F)c2Cl)c(F)cc1Cl | inactive | inactive | inactive | inactive | inactive | inactive | inactive | inactive | – | – | – | – | – | – | –
CCNc1nc(Cl)nc(NC(C)(C)C#N)n1 | – | inactive | inactive | inactive | inactive | inactive | inactive | inactive | – | – | – | – | – | – | –
CON=C(C(=O)OC)c1ccccc1CON=C(C)c1cccc(C(F)(F)F)c1 | – | inactive | inactive | inactive | inactive | inactive | inactive | inactive | – | – | – | – | – | – | –
CNC(=O)ON=C(C)SC | inactive | inactive | inactive | inactive | inactive | inactive | inactive | inactive | – | – | – | – | – | – | –
Nc1c(Cl)cc([N+](=O)[O-])cc1Cl | inactive | inactive | inactive | inactive | – | inactive | inactive | inactive | inactive | – | – | – | – | – | 76.1 µM (active)
O=C(O)c1cc(Oc2ccc(C(F)(F)F)cc2Cl)ccc1[N+](=O)[O-] | – | inactive | inactive | inactive | inactive | inactive | inactive | inactive | – | – | – | – | – | – | –
CC(C)N(C(=O)SCC(Cl)=C(Cl)Cl)C(C)C | inactive | inactive | inactive | inactive | inactive | inactive | inactive | inactive | – | – | – | – | – | 19.9 µM (active) | –
CC(Oc1cccc(Cl)c1)C(=O)O (stereo not given) | – | inactive | inactive | inactive | inactive | inactive | inactive | inactive | inactive | – | – | – | – | – | –
COP(=O)(OC)C(O)C(Cl)(Cl)Cl (stereo not given) | inactive | – | inactive | inactive | inactive | inactive | inactive | inactive | inactive | 67.3 µM (active) | – | – | – | – | –
COc1cccc(C(=O)NN(C(=O)c2cc(C)cc(C)c2)C(C)(C)C)c1C | – | inactive | inactive | inactive | inactive | – | inactive | inactive | inactive | – | – | 12.9 µM (active) | – | – | –
CC[C@H](C)[C@H]1O[C@]2(C=C[C@@H]1C)C[C@@H]1C[C@@H](C/C=C(\C)[C@@H](O[C@H]3C[C@H](OC)[C@@H](O[C@H]4C[C@H](OC)[C@@H](NC)[C@H](C)O4)[C@H](C)O3)[C@@H](C)/C=C/C=C3\CO[C@@H]4[C@H](O)C(C)=C[C@@H](C(=O)O1)[C@]34O)O2 | – | inactive | inactive | inactive | inactive | inactive | inactive | inactive | – | – | – | – | – | – | –
CC(=NC#N)N(C)Cc1ccc(Cl)nc1 | – | inactive | inactive | inactive | inactive | inactive | inactive | inactive | – | – | – | – | – | – | –
CCCCOC(=O)c1ccccc1C(=O)O | – | inactive | inactive | inactive | – | inactive | inactive | inactive | inactive | – | – | – | – | – | 81.4 µM (active)
CCOP(=O)(NC(C)C)Oc1ccc(SC)c(C)c1 (stereo not given) | inactive | inactive | inactive | inactive | inactive | inactive | inactive | inactive | inactive | – | – | – | – | – | –
